This test is described as follows: growth suppression of PTEN-null HCT116 cells, cell-based, validation, diverse DP compound set (AID 999).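 Further: 100% = median luminescence of untreated cell control wells and 0% = no signal.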 The conditions noted are these: CellTiter-Glo, 60 h, at 10 µM, active compounds read low. Background: In ATP-based viability assays light output follows the ATP content of the culture.

Values without a mark were called inactive. Activity calls are given as the source filed them.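 How the source made its calls: active means viability at or below 21.59%, 3 SD under the median of tested compounds; inactive means the rest.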

Take `Nc1c(N=Nc2ccc(-c3ccc(N=Nc4cc(S(=O)(=O)O)c5ccccc5c4N)cc3)cc2)cc(S(=O)(=O)O)c2ccccc12`: the viability was 86.5%.
Then `COc1ccc(CCN(C)CCCN2CCc3cc(OC)c(OC)cc3CC2=O)cc1OC`, with 97.1%; and `CC1(C)OC2CC(=O)OCC23C1CC(=O)C1(C)C3CC[C@@]2(C)[C@H](c3ccoc3)OC(=O)C3OC312` (stereo not given in full), with 97.3%.
Then `O=c1c2ccccc2nc2n1CCc1c-2[nH]c2ccccc12`, with 93.4%; and `CC(C)NCC(O)COc1cccc2ccccc12` (stereo not given), with 89.1%.
In the case of `NS(=O)(=O)c1cc(C(=O)O)c(NCc2ccco2)cc1Cl` it was 104%; in that of `CC1(C)[C@@H](O[C@H]2O[C@H](C(=O)O)[C@@H](O)[C@H](O)[C@H]2O[C@@H]2O[C@H](C(=O)O)[C@@H](O)[C@H](O)[C@H]2O)CC[C@]2(C)[C@H]3C(=O)C=C4[C@@H]5C[C@@](C)(C(=O)O)CC[C@]5(C)CC[C@@]4(C)[C@]3(C)CC[C@@H]12`, 103%.
With `CC(C)C[C@@H](NC(=O)[C@@H](O)[C@H](N)Cc1ccccc1)C(=O)O`, the viability was 94.5%.
In the case of `CN(C)c1ccc(/C=C2\C(=O)Nc3ccccc32)cc1` it was 86.2%; in that of `NC(=O)c1cccc(N)c1`, 94.5%.
Consider `O=c1c(-c2ccc(O)cc2)coc2cc(O)ccc12`, for which the viability was 89.7%.
In the case of `COc1cc(Cc2cnc(N)nc2N)cc(OC)c1OC` it was 102%; in that of `CC1COC2=C1C(=O)C(=O)c1c2ccc2c1CCCC2(C)C` (stereo not given), 17.8% (active).
Then `O=C(O)c1cc([N+](=O)[O-])ccc1NCCCc1ccccc1`, with 94.2%; and `O=C(O)c1cc(=O)c2c(OCC(O)COc3cccc4oc(C(=O)O)cc(=O)c34)cccc2o1`, with 98.8%; and `CC1=C(/C=C/C(C)=C/C=C/C(C)=C/C=C/C=C(C)/C=C/C=C(C)/C=C/C(=O)[C@]2(C)C[C@@H](O)CC2(C)C)C(C)(C)C[C@H](O)C1`, with 80.7%.
In the case of `C=CCc1ccc(O)c(-c2cc(CC=C)ccc2O)c1` it was 98.7%; in that of `Cc1c2oc3c(C)ccc(C(=O)N[C@@H]4C(=O)N[C@H](C(C)C)C(=O)N5CCC[C@H]5C(=O)N(C)CC(=O)N(C)[C@@H](C(C)C)C(=O)O[C@@H]4C)c3nc-2c(C(=O)N[C@@H]2C(=O)N[C@H](C(C)C)C(=O)N3CCC[C@H]3C(=O)N(C)CC(=O)N(C)[C@@H](C(C)C)C(=O)O[C@@H]2C)c(N)c1=O`, 43.2%; in that of `COc1ccc(CCN(C)CCCC(C#N)(c2ccc(OC)c(OC)c2)C(C)C)cc1OC` (stereo not given), 85.1%.
Regarding `Cn1c(=O)c2[nH]cnc2n(C)c1=O`, the viability is 97.1%.
Then `COc1cc(CNC(=O)CCCC/C=C/C(C)C)ccc1O`, with 99.3%; and `CCOC(=O)c1c(N)sc(C)c1-c1ccccc1`, with 105%.
Then `C/C=C1/C2C=C(C)CC1(N)c1ccc(=O)[nH]c1C2` (stereo not given), with 93.8%; and `CC(C)=CCC[C@](C)(O[C@@H]1O[C@H](CO)[C@@H](O)[C@H](O)[C@H]1O)[C@H]1CC[C@]2(C)[C@@H]1[C@H](O)C[C@@H]1[C@@]3(C)CC[C@H](O[C@@H]4O[C@H](CO)[C@@H](O)[C@H](O)[C@H]4O[C@@H]4O[C@H](CO)[C@@H](O)[C@H](O)[C@H]4O)C(C)(C)[C@@H]3[C@@H](O)C[C@]12C`, with 92%.
With `COc1cc2c(c(OC)c1OC)-c1ccc(OC)c(=O)cc1[C@@H](NC(C)=O)CC2`, the viability is 32.5%.
In the case of `O=c1c(-c2ccc(O)cc2)coc2cc(O)cc(O)c12`, the viability was 87.8%.
Turning to `CC1(C)CCC[C@@](C)([C@H]2CC[C@]3(C)[C@@H]2[C@H](O)C[C@@H]2[C@@]4(C)CC[C@H](O)C(C)(C)[C@@H]4[C@@H](O)C[C@]23C)O1`, the viability was 100%.
`COc1c(C)c2c(c(O)c1C/C=C(\C)CCC(=O)O)C(=O)OC2`: the viability was 40.1%.
For `CC(C)CC(=O)N[C@H](C(=O)N[C@H](C(=O)N[C@@H](CC(C)C)[C@@H](O)CC(=O)N[C@@H](C)C(=O)N[C@@H](CC(C)C)[C@@H](O)CC(=O)O)C(C)C)C(C)C`, the viability is 98.2%.
Then `COc1cc([C@@H]2c3cc4c(cc3[C@H](O)[C@H]3COC(=O)[C@H]23)OCO4)cc(OC)c1OC`, with 24.6%.

A word on the viability: it is a read-out of living cells in per cent, often relative to untreated cells.
